Results filed as inconclusive are left out. Where a call stands in place of a potency, no number is given. The source made the active and inactive calls. The call rests on the fitted dose curve; in most records, active means well fitted inhibition curve with a large enough effect; inconclusive means small, poorly fitted or top-dose-only effect; inactive means flat fitted curve, though single readings scatter.

Chain of Calcium and integrin-binding protein 1 (Homo sapiens) (Q99828 whole entry, looked up): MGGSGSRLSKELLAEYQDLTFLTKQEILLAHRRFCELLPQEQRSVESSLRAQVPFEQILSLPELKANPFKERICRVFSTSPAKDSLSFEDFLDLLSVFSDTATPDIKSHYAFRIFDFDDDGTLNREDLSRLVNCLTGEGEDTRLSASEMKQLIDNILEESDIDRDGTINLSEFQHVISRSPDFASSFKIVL

This assay concerns the target Calcium and integrin-binding protein 1 (Homo sapiens) (UniProt Q99828). Nature of the assay: Primary qHTS for Identification of Calcium Integrin Binding Protein 1 (CIB1) Competitor (AID 1508620).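 Further: GST tagged CIB1 binding a fluorescein labelled alphaIIb integrin peptide tracer; top concentration of the series differs between compounds.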 To be noted: CIB1-GST / FITC-alphaIIb peptide fluorescence polarization; series mostly up to 114 µM. A digest of the protocol: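 Fluorescence polarization competition: CIB1-GST (1 uM final) preincubated with compound 15 min at room temperature, then FITC-labeled alphaIIb peptide (100 nM final) added for another 15 min. Polarization read at Ex 480/Em 540.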
On the technique in general: In qHTS, concentration-response curves come from the screen itself.
Turning to `CC(C)=CCC/C(C)=C/CC/C(C)=C/COC1OC(COC2OCC(OC3OCC(O)C(O)C3O)C(O)C2O)C(O)C(OC2OC(C)C(OC3OC(C)C(OC4OCC(OC5OC(C)C(O)C(O)C5O)C(O)C4O)C(O)C3O)C(O)C2O)C1O` (stereo not drawn), the activity change, negative = inhibition is 4.51% [at 12.4 µM] (inactive).
On to `CC(O)CCC1C(CO[C@@H]2O[C@H](CO)[C@@H](O)[C@H](O)[C@H]2O)CC(O)CC1(C)C` (stereo partly drawn), for which the Potency result is “inactive”.
As for `CC(C)C[C@H](CC(=O)NO)C(=O)N[C@H](C(=O)N[C@@H](C)C(=O)NCCN)C(C)(C)C`, the Potency entry is “inactive”.
With `C[C@@H]1O[C@@H](O[C@H]2[C@H](OC(=O)[C@]34CCC(C)(C)C[C@H]3C3=CCC5[C@@]6(C)C[C@H](O)[C@H](O[C@@H]7O[C@H](CO)[C@@H](O[C@H]8OC[C@](O)(CO)[C@H]8O)[C@H](O)[C@H]7O)[C@@](C)(CO)C6[C@H](O)C[C@@]5(C)[C@]3(C)C[C@H]4O)OC[C@H](O)[C@@H]2O)[C@H](O)[C@H](O)[C@H]1O[C@@H]1OC[C@@H](O)[C@H](O[C@@H]2OC[C@](O)(CO)[C@H]2O)[C@H]1O` (stereo partly drawn), the activity change, negative = inhibition was -2.92% [at 12.4 µM] (inactive).
`CC(C)=CCC/C(C)=C/CO[C@@H]1O[C@H](CO)[C@@H](OC(=O)/C=C/c2ccc(O)cc2)[C@H](O[C@@H]2O[C@@H](C)[C@H](O)[C@@H](O)[C@H]2O)[C@H]1O`: the Potency result is “inactive”.
With `CC(=O)OC1C(c2ccccc2)CCC(c2ccccc2)C1OC(C)=O` (stereo not drawn), the Potency result was “inactive”.
On the same count and under the same terms, in the case of `CC(=O)C1=C(C)N(c2cccc(C(F)(F)F)c2)C(=O)N[C@H]1c1ccc(C#N)nc1` it was “inactive”; in that of `CC1CCC2(C(=O)O)CCC3(C)C(=CCC4C5(C)CCC(OC(=O)/C=C/c6ccccc6)C(C)(C)C5CCC43C)C2C1C` (stereo not drawn), “inactive”; in that of `CCOC(=O)c1sc(NC(=O)[C@H](C(C)C)n2c(=O)[nH]c3ccccc3c2=O)nc1C`, “inactive”.
On the same count and under the same terms, the result for `O=C(/C=C\c1ccc(O)cc1)N[C@@H](Cc1ccc(O)cc1)C(=O)O` reads “inactive”.
With `C=CC(C)(C)c1[nH]c2ccccc2c1C[C@@H]1NC(=O)[C@H](Cc2c[nH]c3ccccc23)NC1=O`, the Potency result was “inactive”.
Take `Cc1[nH]c2ccccc2c1C1=C(NCCc2ccc(F)cc2)C(=O)N(C)C1=O`: the Potency result is “inactive”.
Consider `CC1(C)CC[C@]2(C(=O)O[C@@H]3O[C@H](CO)[C@@H](O)[C@H](O)[C@H]3O)CC[C@]3(C)C(=CCC4[C@@]5(C)C[C@@H](O)[C@H](O)C(C)(C)C5CC[C@]43C)C2[C@@H]1O` (stereo partly drawn), for which the Potency entry is “inactive”.
In the case of `C[C@@H]1C(=O)O[C@H]2C[C@]34[C@H]5C[C@@H](C(C)(C)C)[C@]36[C@@H](OC(=O)[C@H]6O)O[C@]4(C(=O)O5)[C@]21O`, the Potency entry was “inactive”.
On the same count and under the same terms, in the case of `CC1=C(C(=O)O[C@@H]2O[C@H](COC3OCC(O)C(O)C3O)[C@@H](O)[C@H](O)[C@H]2O)C(C)(C)CCC1` (stereo partly drawn) it was “inactive”; in that of `CC(C)S(=O)(=O)N[C@H]1CCOC[C@@H]1c1ccc(-c2ccc(C#N)s2)cc1`, “inactive”.
With `CC(=O)OC1C(O)C2C(C)C3=CC(=O)OC3(O)CC2C2(C)CCCC(C)(CO)C12` (stereo not drawn), the Potency entry was “inactive”.
For the compound `C[C@@H]1CC[C@]2(C(=O)O)CC[C@]3(C)C(=CCC4[C@@]5(C)CC[C@H](O)C(C)(C)C5C(O)C[C@]43C)[C@@H]2[C@]1(C)O` (stereo partly drawn), the Potency entry was “inactive”.
On the same count and under the same terms, the result for `O=C(C(c1ccccc1)c1ccccc1)N1CCN(CC(O)COc2cccc3ncccc23)CC1` (stereo not drawn) reads “inactive”.
With `CC(O)(CC(=O)O)CC(=O)OCc1ccc(O[C@@H]2O[C@H](CO)[C@@H](O)[C@H](O)[C@H]2O)cc1` (stereo partly drawn), the Potency result is “inactive”.
On the same count and under the same terms, in the case of `COC(=O)C1=CO[C@@H](O[C@@H]2O[C@H](CO)[C@@H](O)[C@H](O)[C@H]2O)[C@H]2[C@@H]1CC(OC)O[C@@H]2C` (stereo partly drawn) it was “inactive”; in that of `O=C(Cc1ccc(-c2ccccc2)cc1)NC1CCC1`, “inactive”.
Same read-out and setting: in the case of `C[C@H](CCC(=O)O)[C@H]1CC[C@H]2[C@@H]3C[C@H](O)[C@@H]4C[C@H](O)CC[C@]4(C)[C@H]3CC[C@]12C` it was “inactive”; in that of `CC(=O)/C=C/[C@H]1[C@](C)(O)[C@@H](O)[C@H](OC(C)=O)C2C(C)(C)CCC[C@@]21C` (stereo partly drawn), “inactive”; in that of `C[C@@H]1O[C@@H](O[C@@H]2CO[C@@H](O[C@H]3CC[C@@]4(C)C(CC[C@]5(C)C4CC=C4[C@@H]6CC(C)(C)CC[C@]6(C(=O)O[C@@H]6O[C@H](CO)[C@@H](O)[C@H](O)[C@H]6O)CC[C@]45C)[C@]3(C)CO)[C@H](O)[C@H]2O[C@@H]2O[C@H](CO)[C@@H](O)[C@H](O)[C@H]2O)[C@H](O)[C@H](O)[C@H]1O` (stereo partly drawn), “inactive”.
Same read-out and setting: the result for `CNC12CC3C[C@@](C)(C1)C[C@](C)(C3)C2` reads “inactive”; that for `O=C1CCC(=O)N(O)CCCCCNC(=O)CCC(=O)N(O)CCOCCNC(=O)CCC(=O)N(O)CCCCCN1`, “inactive”; that for `OC[C@H]1O[C@@H](OC(CCCCc2ccc(O)cc2)CCc2ccc(O)cc2)[C@H](O)[C@@H](O)[C@@H]1O` (stereo partly drawn), “inactive”.

Values taken from PubChem BioAssay (NCATS).
